Experimental findings from PubChem BioAssay AID1345082 (National Center for Advancing Translational Sciences (NCATS), 2018) are described below.

Among all 94,000 compounds or so, about 4,000 (4.3%) were called active. Entries that show only a call come without a potency. Inconclusive results (about 29%) are left out. The call rests on the fitted dose curve; in most records, active means well fitted inhibition curve with a large enough effect; inconclusive means small, poorly fitted or top-dose-only effect; inactive means no such curve, though single readings can be large or run the other way. For the sample, actives were picked, then their nearest neighbours and some compounds at random.
Potency means the concentration at half of the fitted maximal effect.

This assay in a line: Cytotoxic Profiling in NIH 3T3 Cell Line of Diverse Libraries Using Quantitative High-Throughput Screening. Further: nearly all actives have a fitted effect of over 55% in size. The settings on record: NIH 3T3 viability, CellTiter-Glo ATP luminescence, 48-72 h; series mostly up to 96.7 µM. The method, boiled down: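 Cytotoxicity was measured by CellTiter-Glo ATP luminescence after 48 or 72 h compound exposure at 37 °C. Mouse NIH 3T3 fibroblasts were seeded at 400 cells/well and dosed by 23 nL pin transfer.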
(Cellular ATP, detected with luciferase, serves as a proxy for viable cell number.)
For `Cc1cc(=O)n(CC(=O)N2C[C@H](CO)C[C@H](CN(C)C)C2)nc1C`, the Potency entry was “inactive”.
`Cc1ccc(NS(=O)(=O)c2ccccc2)c(=O)n1CC(=O)N(C)Cc1ccccc1`: the Potency result was “inactive”.
As to `CNC(=O)N1CCc2nc(N3CCOCC3)[nH]c(=O)c2CC1`, the Potency result was “inactive”.
The same measure for `Cc1cc(N2CCC(NC(=O)c3cccc(N(C)C)c3)C2=O)ccc1F` (stereo unspecified): “inactive”; for `Cn1ccnc1CN1CCCC(CCC(=O)Nc2ccccc2F)C1` (stereo unspecified): “inactive”; for `CN(CC1CCOCC1)C(=O)c1ccc(Cl)cc1`: “inactive”.
As to `COc1ccc(-n2nc(C)c([C@H]3C=C[C@@H](OC(=O)Nc4cccc(F)c4)C3)c2C)cc1`, the Potency is 28.2 µM (active).
The same measure for `Cc1cccc(C)c1-c1nc(C(=O)N2CCN(c3ncccn3)CC2)n2ccccc12`: 39.8 µM (active).
Consider `Cc1ccc(Cl)cc1NC(=O)CN1C(=O)NC(c2ccc(Cl)cc2)C2=C1COC2=O` (stereo unspecified), for which the Potency was 35.5 µM (active).
In the case of `COc1ccc(F)cc1-c1ccc(CN2CCC(NC(=O)c3ccccc3)C2)cc1` (stereo unspecified), the Potency was 35.5 µM (active).
To `CCOc1ccccc1C1NC(=O)N(CC(=O)Nc2ccc(C)c(C)c2)C2=C1C(=O)OC2` (stereo unspecified) belongs “inactive”; to `O=C1NCCN(Cc2ccccc2)C1CC(=O)N1CCN(c2ccccc2)CC1` (stereo unspecified), “inactive”.
The same measure for `O=C(Nc1ccccc1)N1CCC(C(=O)N2CCC(N3CCOCC3=O)CC2)CC1`: “inactive”; for `COc1ccc(C(=O)N2CCC(C(=O)N3CCC(N4CCOCC4=O)CC3)CC2)cc1`: “inactive”.
On to `CC(C)(C)c1nc(C(=O)N2CCOCC2)n2ccccc12`, for which the Potency result was “inactive”.
Take `CC(=O)N1CCN(C(=O)c2ccc3nc(-c4ccncc4)oc3c2)CC1`: the Potency entry was “inactive”.
To `Cc1nc(C)c(C(=O)N2CCN(C(=O)N(C)C)[C@@H]3CS(=O)(=O)C[C@@H]32)s1` belongs “inactive”; to `O=[S+]([O-])(c1ccccc1)N1CCCC2(CC(c3ccccn3)=NO2)C1` (stereo unspecified), “inactive”.
To `Oc1ccccc1CN1CCOC[C@H]1c1ncc(-c2ccc(C(F)(F)F)cc2)[nH]1` belongs 50.1 µM (active); to `COCCC1(NC(=O)c2ccccc2)CCN(Cc2ccc(F)cc2F)CC1`, “inactive”.
To `O=C1CC2(CCN(C(=O)C3CCN(C(=O)c4ccccc4Cl)CC3)CC2)Oc2ccccc2N1` belongs “inactive”.
Regarding `COc1cccc(-c2cc(C(=O)Nc3cccc(F)c3)c3cnn(C)c3n2)c1`, the Potency result was “inactive”.
`Cc1cc(CNC(=O)C2CCCN(C3CCN(CCc4ccccc4)CC3)C2)on1` (stereo unspecified): the Potency entry is “inactive”.
For `O=c1c2c(n(Cc3ccccc3)n1-c1ccccc1)CN(Cc1ccn[nH]1)CC2`, the Potency is 89.1 µM (active).
To `CN1[C@@H](CCC(=O)N2CCOCC2)CNC(=O)[C@@H]2[C@H]1CCN2Cc1ccc(S(C)(=O)=O)cc1` belongs “inactive”.
With `Cc1[nH]ncc1CNC(=O)C1CCN(c2cnn(CC3CC3)c(=O)c2)C1` (stereo unspecified), the Potency result is “inactive”.
Regarding `O=C(c1ccc(F)c(F)c1)N1CCN(C2CCN(CCc3ccccc3)C2=O)CC1` (stereo unspecified), the Potency entry is “inactive”.
As for `CC(=O)NC1CC2(CCN(C(=O)CCC(=O)O)CC2)c2ccccc21` (stereo unspecified), the Potency entry is “inactive”.
To `Cc1cc(C(=O)NCC2(COc3cccnc3)C[C@@H](O)[C@@H](O)C2)n(C)n1` (stereo partly specified) belongs “inactive”.
The same measure for `Cc1ccc(C2Cn3nnc(C(=O)N4CCC(C(=O)NCc5cccnc5)CC4)c3CO2)cc1` (stereo unspecified): “inactive”; for `Cc1cccc(C)c1NC(=O)CN1C(=O)NC(c2ccc(Cl)cc2)C2=C1COC2=O` (stereo unspecified): “inactive”; for `Cc1ccc(CCN2C[C@]34C=C[C@H](O3)C(C(=O)N(C)Cc3nccn3C)C4C2=O)cc1` (stereo partly specified): “inactive”.
As for `Cc1ccc2c(n1)N(C)[C@H](CO)CCN(Cc1ccccc1C)C2`, the Potency result was “inactive”.
Take `COc1ccccc1-c1ccc(C(=O)O)cc1`: the Potency result was “inactive”.
With `O=C(N1CCN(c2cc(-c3ccc(Cl)cc3)[nH]n2)CC1)C1(c2ccccc2)CC1`, the Potency is 35.5 µM (active).
The same measure for `CCN1C(=O)CCN(C(=O)NCCCOC)CC12CCOCC2`: “inactive”; for `CC(=O)N1CCC(C(=O)NCC2CCN(c3cc(-c4ccc(C)cc4)[nH]n3)CC2)CC1`: “inactive”.
For the compound `Cc1noc2c(N3CC[S+](=O)([O-])CC3)cc(-c3ccc(Cl)cc3)nc12`, the Potency is 10 µM (active).
The same measure for `CS(=O)(=O)c1ccc(CN2CCOC(c3cccnc3)C2)cc1` (stereo unspecified): “inactive”; for `Cn1c(=O)n(C)c2cc(S(=O)(=O)N[C@@H]3CCOC[C@H]3O)ccc21`: “inactive”; for `COc1ccc2c(c1)nc1n2[C@@H](CNC(=O)c2ccncc2)COC1`: “inactive”.
The same measure for `Cc1oc(-c2cc(F)ccc2F)nc1CN1CCN(c2ccccc2)CC1C` (stereo unspecified): “inactive”; for `OC[C@@H]1O[C@H](CNC2CCOCC2)[C@H](N2CCc3ccccc3C2)[C@@H]1O`: “inactive”; for `COCCNC(=O)C[C@@H]1C[C@H]2O[C@H](CNC3CCN(C)CC3)[C@@H](O)[C@H]2O1`: “inactive”.
For the compound `COC(=O)[C@@H]1Cc2ncn(Cc3ccc(OC)cc3)c2CN1S(C)(=O)=O`, the Potency result is “inactive”.
As to `CNC(=O)N1CCC(C2CCN(C(=O)CSC)C2)CC1` (stereo unspecified), the Potency result was “inactive”.
The same measure for `CC(=O)NCCC(=O)N1Cc2ccccc2CC2(CCCCN2CC2CCNC2)C1` (stereo unspecified): “inactive”; for `COc1ccc(-c2nc(CN3CCOC(CN)C3)c(C)o2)c2ccccc12` (stereo unspecified): 25.1 µM (active); for `Cc1cnc(C2CCC2)n1CCNS(=O)(=O)c1cc(F)ccc1F`: “inactive”.
The same measure for `O=C1CCN([C@@H]2CCC[C@H]2O)c2cc3c(cc2CN1Cc1ccccc1)OCO3`: “inactive”; for `COc1ccc(CC(=O)N2CCC[C@@H]2C(=O)N2CCC(N3CCOC3=O)CC2)cc1`: “inactive”.
To `CC(=O)/C=C/C1=CC(C)(C)COc2ccc(O)cc21` belongs 25.1 µM (active); to `COc1cccc(C(=O)N2CCC(Cc3nc(-c4cnccn4)no3)CC2)c1`, “inactive”; to `N#Cc1cccc(CN2CCc3nc(N4CCc5ccccc5C4)[nH]c(=O)c3CC2)c1`, “inactive”.
With `Cc1ccc(C)c(S(=O)(=O)c2nnn3c2nc(NCc2ccc(F)cc2)c2ccccc23)c1`, the Potency is 28.2 µM (active).
The same measure for `Cc1cnc(CCNC(=O)c2ccco2)n1C1CCC1`: “inactive”; for `COc1ccccc1CN(C(=O)c1cccc(-c2noc(C)n2)c1)C1CC1`: “inactive”.
As for `O=C(Cc1cccc(Cl)c1)N1CCC(c2nn(-c3ccc(Cl)cc3)c(=O)[nH]2)CC1`, the Potency was 44.7 µM (active).
On to `O=C(Nc1cccnc1)c1ccc2c(c1)OCCN(Cc1ncccn1)C2`, for which the Potency entry was “inactive”.
Take `COc1ccc(CNC(=O)CC[C@@H]2CNC(=O)[C@@H]3C[C@H](NC(=O)Nc4ccsc4)CN23)cc1`: the Potency result is “inactive”.
With `O=C(NC1CCOC1)c1ccc2oc(-c3ccc(C(F)(F)F)cc3)nc2c1` (stereo unspecified), the Potency result was “inactive”.
